The source of these data is PMC7862700, “An all-to-all approach to the identification of sequence-specific readers for epigenetic DNA modifications on cytosine”.

What all share (assay): DAPPL (digital affinity profiling via proximity ligation, sequencing); 10 mM Tris-HCl pH 7.5, 50 mM NaCl, 1 mM DTT, 4% glycerol, room temperature, 30 min; GST-TFs on glutathione beads, 16-mer random dsDNA library, 0.1% formaldehyde crosslink after washing; high values mean tight binding
What all share (settings): protein: recombinant; tags: N-terminal GST; dsDNA, one strand shown

One assay addresses T1, FLI1 (Homo sapiens, UniProt Q01543 1-452).
T1 sequence: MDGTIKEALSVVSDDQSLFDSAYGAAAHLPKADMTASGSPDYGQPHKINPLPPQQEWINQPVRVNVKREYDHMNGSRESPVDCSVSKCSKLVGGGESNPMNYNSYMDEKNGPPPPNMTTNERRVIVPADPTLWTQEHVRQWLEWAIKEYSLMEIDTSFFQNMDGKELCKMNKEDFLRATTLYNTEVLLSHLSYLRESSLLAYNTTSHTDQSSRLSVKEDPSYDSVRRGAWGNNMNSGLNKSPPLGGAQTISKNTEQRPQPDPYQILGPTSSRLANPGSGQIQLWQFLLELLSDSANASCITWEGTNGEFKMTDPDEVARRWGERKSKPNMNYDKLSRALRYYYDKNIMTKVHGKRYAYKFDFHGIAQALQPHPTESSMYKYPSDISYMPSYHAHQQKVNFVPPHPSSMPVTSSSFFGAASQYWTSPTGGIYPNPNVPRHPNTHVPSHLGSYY
Put shortly:
(§1)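 Pools were built from human transcription factors expressed in yeast as GST fusions, captured on glutathione beads and DNA-barcoded, along with a tag-only sample. Incubation with 200 nmole of a 16-mer random double-stranded DNA library lasted 30 min at room temperature in Tris/NaCl/DTT/glycerol buffer, and was followed by washing, 0.1% formaldehyde crosslinking, proximity ligation, PCR amplification and Illumina NextSeq500 sequencing. Binding signal is the quotient of each hexamer's read frequency for a factor and its frequency for the tag-only sample.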

The next assay has as its target T2, ELK1 (Homo sapiens, UniProt P19419 1-428).
T2 sequence: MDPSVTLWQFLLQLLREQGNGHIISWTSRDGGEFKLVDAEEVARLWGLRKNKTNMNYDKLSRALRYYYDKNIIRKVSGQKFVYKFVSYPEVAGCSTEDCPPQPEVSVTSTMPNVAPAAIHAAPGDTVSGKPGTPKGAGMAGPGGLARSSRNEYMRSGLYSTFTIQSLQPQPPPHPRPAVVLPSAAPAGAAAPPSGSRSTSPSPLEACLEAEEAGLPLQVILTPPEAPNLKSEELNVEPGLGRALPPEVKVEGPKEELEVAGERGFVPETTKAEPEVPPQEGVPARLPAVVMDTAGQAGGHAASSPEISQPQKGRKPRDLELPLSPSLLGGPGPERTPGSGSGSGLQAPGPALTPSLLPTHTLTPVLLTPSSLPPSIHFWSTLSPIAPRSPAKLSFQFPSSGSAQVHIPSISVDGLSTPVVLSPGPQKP
Put shortly: as §1

In a further assay the target is T3, ERG (Homo sapiens, UniProt P11308 1-479).
T3 sequence: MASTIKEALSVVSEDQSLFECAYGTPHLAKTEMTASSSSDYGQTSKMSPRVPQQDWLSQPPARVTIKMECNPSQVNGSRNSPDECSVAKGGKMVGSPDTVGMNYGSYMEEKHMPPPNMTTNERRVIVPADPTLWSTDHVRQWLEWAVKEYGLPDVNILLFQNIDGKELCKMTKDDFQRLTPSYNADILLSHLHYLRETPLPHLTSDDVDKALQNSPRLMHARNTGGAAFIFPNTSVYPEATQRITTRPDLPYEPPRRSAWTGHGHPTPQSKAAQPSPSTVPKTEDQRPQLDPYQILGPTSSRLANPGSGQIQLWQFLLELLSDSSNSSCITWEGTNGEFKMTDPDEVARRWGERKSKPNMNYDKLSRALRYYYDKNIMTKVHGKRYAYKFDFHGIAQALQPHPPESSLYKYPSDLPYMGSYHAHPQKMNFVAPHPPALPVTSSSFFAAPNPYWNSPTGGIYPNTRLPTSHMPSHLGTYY
Put shortly:
as §1

A further assay addresses ELF1 (Homo sapiens, UniProt P32519 1-619). Summed up:
as §1

The target of a further assay is SPI1 (Homo sapiens, UniProt P17947 1-270). Put shortly: as §1
Another assay deals with SPIB (Homo sapiens, UniProt Q01892 1-262). Summed up: as §1
Chain of SPIB (Q01892 whole entry): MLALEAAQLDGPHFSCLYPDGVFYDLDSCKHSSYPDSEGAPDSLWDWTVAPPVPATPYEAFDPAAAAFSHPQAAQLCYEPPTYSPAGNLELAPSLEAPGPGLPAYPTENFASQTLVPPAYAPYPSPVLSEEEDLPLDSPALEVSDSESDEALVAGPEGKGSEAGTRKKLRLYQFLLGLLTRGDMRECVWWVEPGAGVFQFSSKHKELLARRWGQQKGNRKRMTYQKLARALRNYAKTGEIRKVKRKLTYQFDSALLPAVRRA
The target of a further assay is T4, ELK3 (Homo sapiens, UniProt P41970 1-407).
T4 sequence: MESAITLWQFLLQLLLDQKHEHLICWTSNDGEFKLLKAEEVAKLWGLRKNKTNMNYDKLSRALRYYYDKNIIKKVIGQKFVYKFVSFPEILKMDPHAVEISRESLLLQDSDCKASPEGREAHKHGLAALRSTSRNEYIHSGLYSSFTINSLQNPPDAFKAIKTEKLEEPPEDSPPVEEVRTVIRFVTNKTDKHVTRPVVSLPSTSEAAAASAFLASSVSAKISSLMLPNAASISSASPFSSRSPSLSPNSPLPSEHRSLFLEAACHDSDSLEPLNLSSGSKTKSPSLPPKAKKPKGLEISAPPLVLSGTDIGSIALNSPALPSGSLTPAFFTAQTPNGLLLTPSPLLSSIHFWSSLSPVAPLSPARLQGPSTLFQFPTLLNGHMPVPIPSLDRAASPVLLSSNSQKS
Put shortly: as §1

The target in a further assay is ETV5 (Homo sapiens, UniProt P41161 1-510). Summed up:
as §1

In a further assay the target is T5, SPIC (Homo sapiens, UniProt Q8N5J4 1-248).
T5 sequence: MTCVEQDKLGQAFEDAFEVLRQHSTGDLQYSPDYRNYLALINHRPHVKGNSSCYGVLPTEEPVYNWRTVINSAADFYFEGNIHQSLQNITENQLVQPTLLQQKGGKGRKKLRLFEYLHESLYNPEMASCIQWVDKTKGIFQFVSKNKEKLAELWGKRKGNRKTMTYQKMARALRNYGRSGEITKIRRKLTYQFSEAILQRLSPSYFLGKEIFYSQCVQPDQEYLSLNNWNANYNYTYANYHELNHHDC
Put shortly: as §1

A further assay has as its target T6, ERF (Homo sapiens, UniProt P50548 1-548).
T6 sequence: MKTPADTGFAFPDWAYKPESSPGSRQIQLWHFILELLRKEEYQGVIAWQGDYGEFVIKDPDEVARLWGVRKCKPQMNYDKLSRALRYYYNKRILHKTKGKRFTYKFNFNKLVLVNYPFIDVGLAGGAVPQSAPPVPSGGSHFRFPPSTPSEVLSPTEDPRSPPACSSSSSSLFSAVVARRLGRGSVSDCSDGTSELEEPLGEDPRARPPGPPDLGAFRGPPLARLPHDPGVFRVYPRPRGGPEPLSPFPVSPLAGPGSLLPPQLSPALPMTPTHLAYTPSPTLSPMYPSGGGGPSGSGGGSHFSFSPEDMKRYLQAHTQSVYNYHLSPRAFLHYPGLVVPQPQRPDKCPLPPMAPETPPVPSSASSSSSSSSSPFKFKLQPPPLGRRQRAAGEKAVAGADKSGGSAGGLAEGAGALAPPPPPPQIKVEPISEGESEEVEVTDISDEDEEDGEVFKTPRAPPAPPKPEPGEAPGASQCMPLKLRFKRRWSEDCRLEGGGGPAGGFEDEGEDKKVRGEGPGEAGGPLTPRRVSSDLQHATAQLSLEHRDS
Summed up:
as §1

The target of a further assay is T7, ETV3L (Homo sapiens, UniProt Q6ZN32 1-361).
T7 sequence: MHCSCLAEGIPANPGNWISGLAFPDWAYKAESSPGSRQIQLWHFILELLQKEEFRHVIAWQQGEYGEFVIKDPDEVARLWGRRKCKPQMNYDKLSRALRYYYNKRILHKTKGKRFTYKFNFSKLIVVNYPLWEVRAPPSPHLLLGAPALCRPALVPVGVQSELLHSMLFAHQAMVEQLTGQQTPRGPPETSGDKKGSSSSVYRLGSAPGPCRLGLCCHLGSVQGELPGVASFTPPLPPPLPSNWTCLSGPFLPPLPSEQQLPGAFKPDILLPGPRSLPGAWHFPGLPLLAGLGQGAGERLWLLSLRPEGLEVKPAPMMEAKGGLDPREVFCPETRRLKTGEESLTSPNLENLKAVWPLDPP
Put shortly: as §1

Another assay concerns the target T8, ETS2 (Homo sapiens, UniProt P15036 1-469).
T8 sequence: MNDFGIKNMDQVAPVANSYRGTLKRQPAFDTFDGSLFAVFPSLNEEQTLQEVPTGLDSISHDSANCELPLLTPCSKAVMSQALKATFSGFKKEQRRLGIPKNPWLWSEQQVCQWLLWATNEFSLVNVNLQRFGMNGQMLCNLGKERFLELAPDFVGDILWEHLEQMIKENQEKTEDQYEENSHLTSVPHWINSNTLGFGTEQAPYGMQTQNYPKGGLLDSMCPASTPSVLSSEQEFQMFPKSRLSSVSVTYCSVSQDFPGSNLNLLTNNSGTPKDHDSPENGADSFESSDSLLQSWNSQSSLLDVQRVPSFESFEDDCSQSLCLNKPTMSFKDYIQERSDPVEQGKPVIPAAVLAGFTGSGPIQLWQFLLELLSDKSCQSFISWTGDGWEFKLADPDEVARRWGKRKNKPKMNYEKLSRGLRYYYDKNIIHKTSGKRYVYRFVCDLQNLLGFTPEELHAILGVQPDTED
Put shortly: as §1

In a further assay the target is T9, ELF5 (Homo sapiens, UniProt Q9UKW6-2 1-255).
T9 sequence: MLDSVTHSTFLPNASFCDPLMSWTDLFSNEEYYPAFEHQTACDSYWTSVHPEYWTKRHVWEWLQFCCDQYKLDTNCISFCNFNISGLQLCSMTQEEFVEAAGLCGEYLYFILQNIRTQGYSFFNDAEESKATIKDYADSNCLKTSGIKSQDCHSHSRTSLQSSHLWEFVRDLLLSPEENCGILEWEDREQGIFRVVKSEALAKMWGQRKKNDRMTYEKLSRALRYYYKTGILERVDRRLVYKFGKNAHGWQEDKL
Summed up: as §1

Another assay concerns the target T10, ETV3 (Homo sapiens, UniProt P41162-2 1-143).
T10 sequence: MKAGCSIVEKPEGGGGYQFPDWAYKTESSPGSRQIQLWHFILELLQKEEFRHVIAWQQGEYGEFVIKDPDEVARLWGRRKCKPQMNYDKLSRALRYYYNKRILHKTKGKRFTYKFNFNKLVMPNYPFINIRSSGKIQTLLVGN
Put shortly: as §1

Chain of ELF1 (P32519 whole entry): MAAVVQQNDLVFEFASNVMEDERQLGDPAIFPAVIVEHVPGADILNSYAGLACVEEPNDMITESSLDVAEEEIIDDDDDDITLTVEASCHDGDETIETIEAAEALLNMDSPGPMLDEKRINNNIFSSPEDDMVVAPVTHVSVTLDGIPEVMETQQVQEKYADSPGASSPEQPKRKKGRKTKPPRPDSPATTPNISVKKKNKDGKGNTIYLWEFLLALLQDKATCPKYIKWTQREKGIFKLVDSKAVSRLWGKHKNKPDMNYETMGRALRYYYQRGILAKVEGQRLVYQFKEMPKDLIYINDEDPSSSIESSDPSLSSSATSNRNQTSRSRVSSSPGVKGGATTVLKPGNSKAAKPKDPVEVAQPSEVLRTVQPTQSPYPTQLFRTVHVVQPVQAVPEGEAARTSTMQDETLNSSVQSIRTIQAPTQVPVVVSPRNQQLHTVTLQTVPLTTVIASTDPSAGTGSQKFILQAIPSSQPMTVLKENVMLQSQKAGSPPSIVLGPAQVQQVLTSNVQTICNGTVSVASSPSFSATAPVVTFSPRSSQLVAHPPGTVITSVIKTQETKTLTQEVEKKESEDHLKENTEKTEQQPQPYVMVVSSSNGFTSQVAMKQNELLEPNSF
Chain of ETV5 (P41161 whole entry): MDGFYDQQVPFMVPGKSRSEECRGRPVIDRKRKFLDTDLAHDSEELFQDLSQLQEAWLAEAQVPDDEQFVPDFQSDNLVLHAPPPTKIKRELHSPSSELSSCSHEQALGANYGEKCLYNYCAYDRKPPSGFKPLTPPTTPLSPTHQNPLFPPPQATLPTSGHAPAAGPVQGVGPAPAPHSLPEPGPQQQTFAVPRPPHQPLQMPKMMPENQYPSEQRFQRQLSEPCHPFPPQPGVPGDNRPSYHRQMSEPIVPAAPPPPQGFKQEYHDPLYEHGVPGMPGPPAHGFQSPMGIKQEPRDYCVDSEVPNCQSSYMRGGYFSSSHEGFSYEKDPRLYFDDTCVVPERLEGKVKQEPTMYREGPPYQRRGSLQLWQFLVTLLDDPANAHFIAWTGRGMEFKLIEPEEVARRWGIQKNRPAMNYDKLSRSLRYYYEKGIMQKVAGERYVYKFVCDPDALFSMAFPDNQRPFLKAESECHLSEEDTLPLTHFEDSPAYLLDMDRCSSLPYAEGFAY

On to GTTGCG, for which the binding signal with FLI1 was 1 fold enrichment (6-mer frequency, TF over GST control); in the assay with ELK1, 1.04 fold enrichment (6-mer frequency, TF over GST control); with ERG, 1.09 fold enrichment (6-mer frequency, TF over GST control); with ELF1 it was 1.02 fold enrichment (6-mer frequency, TF over GST control); with SPI1, 1.02 fold enrichment (6-mer frequency, TF over GST control); with SPIB it was 1.15 fold enrichment (6-mer frequency, TF over GST control). In addition, the binding signal with ELK3 is 1.01 fold enrichment (6-mer frequency, TF over GST control); with ETV5 it was 1.07 fold enrichment (6-mer frequency, TF over GST control); in the assay with SPIC, 1.23 fold enrichment (6-mer frequency, TF over GST control); in the assay with ERF, 1.14 fold enrichment (6-mer frequency, TF over GST control); in the assay with ETV3L it was 1.06 fold enrichment (6-mer frequency, TF over GST control); with ETS2, 1.07 fold enrichment (6-mer frequency, TF over GST control). Further, the binding signal with ELF5 was 1.02 fold enrichment (6-mer frequency, TF over GST control); with ETV3 it was 1.07 fold enrichment (6-mer frequency, TF over GST control).
